D1 potentiator – potentiators of human D1 dopamine receptor. AID 504651. P21728. 0.036% of 360,000 active. HEK293 TREx D1 cells, calcium flux, dopamine EC20 potentiation. potentiation, % at 10 µM; in the data active = potentiation above about 30%; note: 0% is about no effect
Target sequence (P21728 whole entry, looked up): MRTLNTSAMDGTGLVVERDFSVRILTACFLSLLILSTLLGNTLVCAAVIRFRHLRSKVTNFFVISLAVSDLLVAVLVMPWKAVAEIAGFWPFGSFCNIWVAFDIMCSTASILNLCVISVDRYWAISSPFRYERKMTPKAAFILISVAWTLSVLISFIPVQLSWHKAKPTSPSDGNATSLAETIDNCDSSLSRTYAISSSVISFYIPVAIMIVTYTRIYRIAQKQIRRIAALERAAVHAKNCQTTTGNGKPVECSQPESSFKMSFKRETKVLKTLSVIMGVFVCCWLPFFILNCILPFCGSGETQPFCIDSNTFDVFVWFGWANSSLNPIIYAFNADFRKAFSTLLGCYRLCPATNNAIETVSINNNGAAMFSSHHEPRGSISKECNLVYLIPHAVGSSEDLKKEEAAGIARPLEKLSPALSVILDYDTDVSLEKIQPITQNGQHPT
D1 antag – human D1 dopamine receptor antagonism. P21728. HEK293 TREx D1 cells, calcium flux, dopamine EC80; stronger effect = lower value. activity change, negative = inhibition, % at 10 µM. 3.2% of 360,000 active; in the data active = activity change below about -30%; note: % is set by controls: 0 for no effect and ±100 for the full control effect
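Calcium flux readout: force-coupled, inducible Hek293 Trex D1 line, cells induced overnight at 30 C with tetracycline, dye-loaded 30–90 min at RT. Antagonism scored against EC80 dopamine challenge given 180 s after compound.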
D1 ag – human D1 receptor agonism; P21728; HEK293 T-REx D1 cells, calcium flux, agonist mode; activation, % at 2 µM; 1% of 360,000 active; note: 0% is about no effect
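Inducible HEK293 T-REx D1 cells, force-coupled to calcium signalling, were plated at 4000 cells/well with tetracycline and held overnight at 30 C. After no-wash calcium dye loading, compound-evoked calcium rise over 180 s flagged agonists.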
TRHR ag – activates the human TRH receptor. 0.18% of 360,000 active. TRHR cells, calcium flux fluo-8, FDSS agonist mode. P34981. AID 493084. activation, % at 2 µM; note: 0% is about no effect
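TRHR-expressing cells loaded with fluo-8 calcium dye; 23 nL library compound pin-transferred, kinetic FDSS fluorescence (Ex 480/Em 530) recorded about 180 s for agonist-induced calcium release, before a 10 nM TRH EC20 addition for potentiator mode.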
USP1 inh – inhibitors of human USP1/UAF1 deubiquitinase; recombinant USP1/UAF1, Ub-Rhodamine cleavage fluorescence; 0.23% of 390,000 active; Potency, µM (series often up to 57.1 µM), for inactives: top-dose activity change, negative = inhibition, most hits filed as inhibitors; AID 743255; active = well fitted inhibition curve with a large enough effect; inconclusive = small, poorly fitted or top-dose-only effect; inactive = no such curve, though single readings can be large or run the other way; note: potency is the fitted concentration of half-maximal effect; % is set by controls: 0 for no effect and ±100 for the full control effect; nearly all actives have a fitted effect of over 60% in size
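USP1/UAF1 complex (1 nM) preincubated 15 min at room temperature with compound, then Ub-Rho substrate (150 nM final) added. Kinetic fluorescence at 480/540 nm over 6 reads at 60 s intervals; 50 mM HEPES pH 7.8, 0.5 mM EDTA, 0.1 mg/ml BSA, 1 mM TCEP, 0.01% Tween-20.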
TRHR PAM – allosteric enhancers of human TRH receptor; P34981; TRHR cells, fluo-8 calcium fluorescence, EC20 TRH enhancement; enhancement, % at 2 µM; 0.66% of 360,000 active; AID 493056; in the data active = enhancement above about 30%; note: 0% is about no effect
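Enhancer read-out: after compound pinning and an initial kinetic agonist-mode read, an EC20 of TRH (10 nM final) was injected and fluo-8 calcium signal (Ex 480/Em 530) followed at 1 s/cycle for 100 cycles in TRHR-expressing cells.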
* marks the source's active call; other numbers are inactive results; ? = inconclusive; · = no result given. This is a sample that favours compounds with a hit; in the whole collection about 4.4% have one here. Cut-off read from the data, not from the text of the source, unless noted: active = activation above about 30%; inactive = the rest.

SMILES	D1 potentiator	D1 antag	D1 ag	TRHR ag	USP1 inh	TRHR PAM
CCOC(=O)c1cnn(-c2ccc(NS(=O)(=O)c3ccc(Cl)cc3)cc2)c1C(F)(F)F	-5	-62*	6	1	-7%	1
CCCCNC(=O)c1cc2n(n1)CCCN(Cc1ccc(C)cc1)C2=O	0	6	2	0	-26%	-8
O=C(Nc1ccc(Cl)cc1)N1CCC(c2nc(-c3ccc(F)cc3)no2)CC1	-9	-50*	21	2	-21%	-13
CC1(C)CC(=O)C(N=Nc2ccc(F)cc2)=C(O)C1	-5	-42*	3	0	-10%	4
O=C(O)c1ccccc1C(=O)Nc1cccc([N+](=O)[O-])c1	5	-7	2	1	-6%	1
Cc1ccc(NC(=O)CCS(=O)(=O)c2ccc(Br)s2)c(Br)c1	-1	-11	3	-1	-14%	-6
COc1cc(/C=N/NC(=O)C[n+]2ccccc2)cc(OC)c1OC	-2	-9	0	0	-16%	-7
Cc1nc(-c2ccccc2)sc1CCNC(=O)C(=O)Nc1ccc2c(c1)OCCO2	0	-45*	7	0	-23%	-3
COc1ccc(-c2ccc(SCC(=O)N3CCOCC3)nn2)cc1	-14	-31*	7	0	-6%	5
Cc1cc2c(c(=O)o1)C1O[C@](c3ccsc3)(Cc3ccccc31)O2	2	-9	1	0	·	6
O=C(OCc1nnc(-c2ccccc2)o1)c1cc(S(=O)(=O)N2CCOCC2)c(Cl)cc1Cl	-4	-34*	3	0	-3%	-4
N/C(Cc1ccc(Cl)cc1)=N\OC(=O)c1ccccc1	2	-6	-1	-1	12%	-6
CC(NS(=O)(=O)c1ccc(Br)cc1)c1ccccc1 (configuration not stated)	-8	-34*	1	0	-22%	1
Cn1c(=O)c2c(nc(SCC(=O)NCC3CCCO3)n2C)n(C)c1=O (configuration not stated)	-3	-7	1	0	-10%	7
COc1ccc(C(=O)NCCn2cc(SCC(=O)NCCc3ccc(OC)c(OC)c3)c3ccccc32)cc1	0	3	0	-2	-10%	-4
Cc1[nH]nc2c1C(c1ccc(-c3ccc(Cl)cc3)o1)C(C#N)=C(N)O2 (configuration not stated)	-4	-3	3	0	-25%	31*
CCOc1nc(Nc2ccc([N+](=O)[O-])cc2)nc(NC(C)(C)C)n1	-9	-4	1	0	-16%	-5
Cc1ccc2nc(N3CCC(C(=O)N4CCN(c5cccc(Cl)c5)CC4)CC3)[nH]c2c1	-2	-11	43*	-1	?	-1
COc1ccc(C(=O)Nc2nnc(SCC(=O)NCC3CCCO3)s2)cc1OC (configuration not stated)	-12	-30*	3	0	-10%	-6
CCc1ccc(NC(=O)Cn2c(=O)n(Cc3ccc4c(c3)OCO4)c(=O)c3oc4ccccc4c32)cc1	-4	4	2	1	-6%	1
O=C(N/N=C\c1ccc(Cl)s1)c1ccc(Cn2cccn2)o1	1	-7	-2	0	-3%	8
Cc1ccccc1C1C(C#N)=C2N=C(N)c3c(sc4c3CCCCC4)N2C2=C1C(=O)CCC2 (configuration not stated)	-2	-42*	2	4	-9%	5
O=[N+]([O-])c1ccc(CN2CCN(c3ccc(Cl)cc3)CC2)o1	0	-32*	5	0	-12%	5
CCOC(=O)C1(C)C=C(Nc2cccc(C(=O)O)c2)C(=O)N1c1cccc(C(=O)O)c1 (configuration not stated)	0	0	3	0	-20%	4
Cc1ccc(C(=O)N2CCN3C(=O)c4ccccc4C23c2ccccc2)cc1 (configuration not stated)	-3	-38*	2	0	-16%	-3
SMILES	D1 potentiator	D1 antag	D1 ag	TRHR ag	USP1 inh	TRHR PAM
COc1cccc(CNC(=O)c2[nH]c3cc(C)ccc3c2Sc2ccccc2)c1	3	-10	0	-1	-14%	2
CCOC(=O)c1c(C)[nH]c(C)c1C(=O)COC(=O)c1cc(OC)cc(OC)c1	3	·	-1	-1	-12%	-3
Cc1ccccc1NC(=O)CCNC(=O)Cn1ccc2ccccc2c1=O	1	-35*	3	0	?	0
CC(C)(C)N(NC(=O)Nc1ccc(Cl)c(Cl)c1)C(=O)c1ccccc1	-1	-27	33*	3	-7%	-4
CCOC(=O)CSc1nc2cc3c(cc2c(=O)n1Cc1ccc(C(=O)NCCc2ccc(OC)c(OC)c2)cc1)OCO3	-3	-12	3	0	-14%	-5
CN(C(=O)c1cc(S(=O)(=O)N2CCc3ccccc32)cn1C)C1CCCCC1	1	-54*	3	0	-5%	0
Cc1c(NC(=O)OCCNC(=O)COc2ccc(Cl)cc2Cl)sc(=S)n1C	-9	-43*	15	0	1%	5
O=C(N/N=C(\c1ccccc1)c1ccccn1)c1cccc([N+](=O)[O-])c1	-3	-26	-1	0	-21%	1
O=C(COc1ccccc1[N+](=O)[O-])OC1CCS(=O)(=O)C1 (configuration not stated)	-7	-79*	0	0	-13%	-27
N#Cc1c(N)nc2c3c(sc(=N)c2c1N)NC(=O)CC3c1c(F)cccc1Cl (configuration not stated)	-7	1	5	0	-4%	-4
CCN(CC)CCCCN1c2ccccc2Sc2ccccc21	-4	-12	35*	2	-3%	-8
CN(Cc1ccccc1)C(=O)CSc1nc2ccsc2c(=O)n1-c1ccc(F)cc1	0	21	6	0	-14%	9
CCOC(=O)CSc1nc2c(sc3ccccc32)c(=O)n1Cc1ccc(OC)cc1	0	-9	6	1	-21%	-3
NC(=O)C[n+]1cccc(CNC(=O)c2ccc(OC(F)F)cc2)c1	4	-30*	1	2	-3%	-2
Cc1ccc(/C=N/NC(=O)c2ccc(-n3cnnn3)cc2)cc1	1	1	23	2	-11%	-4
O=C(OCC(=O)N1CCN(c2ccccc2)CC1)c1ccccc1[N+](=O)[O-]	-16	-36*	3	0	-15%	1
COc1cccc(NC(=O)CN(C)C(C)C(=O)Nc2ccc(S(=O)(=O)N3CCCC3)cc2)c1 (configuration not stated)	13	-34*	4	0	-20%	-2
COc1ccc(NC(=O)c2oc3ccc(S(=O)(=O)N(C)C4CCCCC4)cc3c2C)cc1Cl	0	-30*	-2	0	?	23
